Screens: PubChem, National Center for Advancing Translational Sciences (NCATS)
Hits are enriched below; roughly 7.3% of the tested compounds scored in any of these assays.
FLuc inh: Firefly luciferase inhibition profiling of diverse chemical library using quantitative high-throughput screening; Luciferin 4-monooxygenase (Photinus pyralis), P08659; purified P. pyralis luciferase, luminescence, biochemical; Potency, µM (top dose mostly 115 µM), actives largely listed as inhibitors; 76,000 tested, 2.5% active; also: potency is read from the fitted curve at half-maximal effect; nearly all actives have a fitted effect of over 65% in size
Target sequence (P08659 whole entry, looked up): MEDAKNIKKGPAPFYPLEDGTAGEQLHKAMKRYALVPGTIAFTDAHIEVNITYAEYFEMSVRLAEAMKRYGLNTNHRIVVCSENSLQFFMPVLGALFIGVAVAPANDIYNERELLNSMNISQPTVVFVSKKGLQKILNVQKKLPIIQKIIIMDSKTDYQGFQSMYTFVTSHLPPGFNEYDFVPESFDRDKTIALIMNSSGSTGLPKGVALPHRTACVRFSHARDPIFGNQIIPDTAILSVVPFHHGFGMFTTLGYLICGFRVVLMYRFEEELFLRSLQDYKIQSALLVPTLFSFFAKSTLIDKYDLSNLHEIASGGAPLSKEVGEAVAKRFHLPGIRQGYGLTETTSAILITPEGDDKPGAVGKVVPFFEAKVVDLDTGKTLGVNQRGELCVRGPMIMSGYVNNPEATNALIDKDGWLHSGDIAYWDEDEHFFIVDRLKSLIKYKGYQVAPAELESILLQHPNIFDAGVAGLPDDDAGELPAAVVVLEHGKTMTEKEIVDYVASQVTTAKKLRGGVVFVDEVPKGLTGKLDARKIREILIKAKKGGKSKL
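Luminescence read by CCD imager after adding enzyme (10nM final) to wells holding compound, titrated in qHTS. Substrates 10uM each D-luciferin and ATP; buffer 50mM Tris acetate pH 7.5, 10mM Mg acetate, Tween-20, BSA.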
3T3 cytotox: Cytotoxic Profiling in NIH 3T3 Cell Line of Diverse Libraries Using Quantitative High-Throughput Screening | NIH 3T3 viability, CellTiter-Glo ATP luminescence, 48-72 h | Potency, µM (series often up to 96.7 µM), without a hit: top-dose activity change, negative = cytotoxicity, actives largely listed as inhibitors | 94,000 tested, 4.3% active; also: potency is read from the fitted curve at half-maximal effect; nearly all actives have a fitted effect of over 55% in size
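Cells were seeded at 400 per well, treated with pin-transferred compound, and kept 48 or 72 hr at 37 °C before CellTiter-Glo addition and luminescence imaging of cellular ATP.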
HEK cytotox: Cytotoxic Profiling in HEK 293 Cell Line of Diverse Libraries Using Quantitative High-Throughput Screening. Potency, µM (titrated, usually from 115 µM), for the others: at the top dose activity change, negative = cytotoxicity, actives largely listed as inhibitors. HEK 293 viability, ATP luminescence (CellTiter-Glo), 48-72 h. 94,000 tested, 6.6% active. AID 1345083, 2018; also: potency is read from the fitted curve at half-maximal effect; nearly all actives have a fitted effect of over 60% in size
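qHTS cytotoxicity; HEK 293, 250 cells/well; compound pinned; 48 or 72 hr, 37 degree Celsius, 5% CO2, 95% humidity; CellTiter-Glo, 10 min RT; luminescence (ATP).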
IP6K1 inh: Primary qHTS assay for small molecule inhibitors of Inositol hexaphosphate kinase 1 (IP6K1). IP6K1 kinase, ADP-Glo luminescence, 2 h; stronger effect = lower value. activity change, % (series mostly up to about 58 µM). 140,000 tested, 0.81% active. AID 1645851, 2021; in the data active = activity change below about -25%
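ADP-Glo luminescence measures ADP made by human IP6K1 during a 2 h RT reaction with ATP/IP6 (mix at 1.3 mM/130 uM); top library doses 57.5 and 19.1 uM final.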
HEK293 viab: GF-AFC viability counterscreen for inhibitors of alpha-synuclein gene (SNCA) expression | HEK-293-SNCA-luc viability, GF-AFC fluorescence, 24 h | Potency, µM (top dose mostly 57.1 µM), inactives show at the highest dose activity change, negative = cytotoxicity, actives largely listed as cytotoxic | 150,000 tested, 0.12% active | AID 1671193, 2021;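 also: potency is read from the fitted curve at half-maximal effect; 0% = DMSO-treated cells and -100% = medium-only wells without cells; nearly all actives have a fitted effect of over 30% in size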
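HEK-293-SNCA-luc cells (1500/well) plated 24 h, then exposed 24 h to a dilution series; GF-AFC added 30 min at 37C, fluorescence 405/540 nm; normalised to medium-only and DMSO wells, Hill fit.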
SNCA expr inh: Primary qHTS assay for inhibitors of alpha-synuclein gene (SNCA) expression. HEK-293 SNCA-luciferase knock-in, luminescence, 24 h. Potency, µM (top dose mostly 57.2 µM), for inactives: at the highest dose activity change, negative = inhibition, usual class: inhibitors. 140,000 tested, 0.17% active. AID 1671194, 2021;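 also: potency is read from the fitted curve at half-maximal effect; plate controls were DMSO cells for no effect and cell-free wells for full effect; nearly all actives have a fitted effect of over 45% in size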
* marks the source's active call; other numbers are inactive results; i = inactive; u = inconclusive; x = no result shown; [ ] = another dose, or the depositor's remark. Unless noted, calls follow the shape of the dose curve; as a rule, active = well fitted curve in the direction sought with a large enough effect; inconclusive = small, poorly fitted or top-dose-only effect, or another doubt; inactive = no such curve, though single readings can be large; an effect the other way counts as inactive or inconclusive. Unless noted, % is scaled to controls: 0 for no effect and ±100 for the full control effect.

SMILES	FLuc inh	3T3 cytotox	HEK cytotox	IP6K1 inh	HEK293 viab	SNCA expr inh
CCOCCNC(=O)C1CCCCN1Cc1ccc(-c2cccs2)cc1 (configuration not stated)	x	40µM*	u	-9	2%[12.5 µM]	-10%
N#Cc1ccccc1S(=O)(=O)N[C@H]1CO[C@H]2[C@@H]1OC[C@H]2OC(=O)Nc1ccc(Oc2ccccc2)cc1	40µM*	u	u	6	-7%	-25%
C[C@H]1[C@@H]2[C@H]3OC(=O)[C@@H](C)[C@@H]3CC[C@@]2(C)CC[C@@H]1NC(=O)CC(C)(C)C	i	-19%[138 µM]	-14%[172 µM]	4	0%[87.6 µM]	-4%[87.6 µM]
Cc1cccc(-n2nc(C)c(CCC(=O)N3CCSCC3)c2Oc2ccccc2)c1	i	u	45µM*	4	-28%	-27%
CC(=O)N1CCN(C(=O)C[C@@H]2CCNC[C@@H]2Cc2cc(COc3ccccc3)on2)CC1	i	-19%	-7%	16	16%	u
CC(C)c1nnc(C2CN(C(=O)Cc3ccccc3Cl)CC23CCOCC3)o1 (configuration not stated)	i	1%	-24%	19	-3%	1%
Cn1cnc2cc(-c3ccccc3)cc(C(=O)NCc3cccnc3)c21	i	u	-24%[172 µM]	-1	-10%[87.6 µM]	15%[87.6 µM]
COC(=O)c1ccccc1NC(=O)c1c(OC)cc(=O)n2c1CCCC2	i	u	u	-5	-3%	-5%
Cn1cc(-c2cnc3[nH]cc(CC(=O)Nc4cccc(F)c4)c3c2)cn1	i	u	45µM*	-16	-21%[87.6 µM]	-8%[87.6 µM]
CCOC(=O)C1CCN(C(=O)c2ccc3oc(-c4ccncc4Cl)nc3c2)CC1	x	u	u	18	-15%[12.5 µM]	16%[87.6 µM]
COc1ccc(-c2nc3cnccn3c2NCCC(=O)O)cc1	35µM*	-2%	4%	6	u	1%
O=C(Nc1ccc2ncnc(N3CCCCC3)c2c1)c1ccsc1	i	25µM*	40µM*	4	u	-16%
COc1ccccc1N1CCN(C[C@@H]2C=C(C)[C@H](Cc3nnc(-c4cncn4C)o3)C[C@H]2C(C)C)CC1	i	35µM*	13µM*	-11	u	u
O=C(NCc1cccs1)[C@@H]1C[C@@H](O)[C@H](O)[C@@H]2NC(=S)N(c3ccc(OC(F)(F)F)cc3)[C@@H]21	45µM*	u	u	-3	-1%	-14%
O=C1[C@H](Cc2ccc(O)cc2)N2C(=O)CCN(C(=O)NCc3ccccc3)[C@H]2CN1Cc1cccc2ccccc12	x	x	x	x	24µM*	u
CC1(C(=O)NCc2ccncc2)CCCc2cnc(Nc3ccccc3)nc21 (configuration not stated)	i	100µM*	-24%[172 µM]	3	u	3%[87.6 µM]
COc1cc(CNC(=O)c2cc(-c3cccc(N(C)C)c3)cc3ncn(C)c23)ccn1	u	u	71µM*	0	-23%[87.6 µM]	75%[87.6 µM]
CCN(CC)Cc1cnc2c(C(=O)Nc3ccc(Cl)cc3C)cnn2c1	i	-6%	-26%	9	-9%	-8%
CCc1cccc(NC(=O)c2ccc3c(c2)N(C)C2CCCCN2C3=O)c1 (configuration not stated)	u	u	u	11	-15%[12.5 µM]	59%
O=C([C@@H]1C[C@H](F)CN1S(=O)(=O)c1cccc(Br)c1)N1CCCCC1	i	-8%	-26%	4	2%	-4%
Clc1ccccc1CNC[C@H]1Cn2cc(-c3ccccc3)nc2CO1	56µM*	u	100µM*	8	-15%[87.6 µM]	98%[87.6 µM]
CN(Cc1ccccc1C(F)(F)F)C(=O)c1ccc(F)cc1	i	-21%[138 µM]	u	-10	11%[87.6 µM]	-4%[87.6 µM]
COc1ccc2c3c1CN(C(=O)NCc1ccccc1)CC3=CC(C)(C)CO2	x	u	40µM*	5	x	x
CCCCCN(CCC(=O)NCCC(C)C)C(=O)c1cc(C)oc1C	i	u	28µM*	1	12%	-12%
CNC(=O)c1cccc(-c2cnc(Nc3ccc(N4CCOCC4)cc3)c3c2CCO3)c1	0.63µM*	u	79µM*	-19	-23%[87.6 µM]	96%[87.6 µM]
SMILES	FLuc inh	3T3 cytotox	HEK cytotox	IP6K1 inh	HEK293 viab	SNCA expr inh
COc1ccc(-c2nc(-c3ccccc3)nc3c2CN(C(=O)c2ccc(C(F)(F)F)cc2)CC3)cc1	i	-9%	u	-2	-6%	-4%
COCCNC(=O)C1(C)CCCc2cnc(Nc3ccccc3)nc21 (configuration not stated)	i	u	u	17	-15%[87.6 µM]	-2%[87.6 µM]
Cc1ccccc1-c1cnc2[nH]cc(CC(=O)NC3CC3)c2c1	i	u	u	-17	-16%[87.6 µM]	-3%[87.6 µM]
CS(=O)(=O)c1ccc(-c2cnc([C@@H]3COCCN3Cc3ccc(Cl)cc3)[nH]2)cc1	i	u	79µM*	0	-17%[87.6 µM]	-20%[87.6 µM]
Cc1cc(C)cc(C(=O)NC2CCN(c3cc(-c4ccccc4)[nH]n3)C2)c1 (configuration not stated)	i	-20%	u	-4	2%	-2%
CC(=O)Nc1ccc(C(=O)NC2CCN(c3cc(-c4ccc(Cl)cc4)[nH]n3)CC2)cc1	i	22µM*	32µM*	18	u	u
COc1ccnc(N2CC[C@H](c3nnc(-c4ccc(C)cc4)o3)C2)n1	u	u	100µM*	3	-8%[87.6 µM]	15%[87.6 µM]
Cc1ncccc1C(=O)N1CC(Oc2ccccc2-c2nc(-c3ccccc3)no2)C1	40µM*	u	u	6	-3%	2%
O=C(Nc1cccc(-c2cscn2)c1)C1CCN(C(=O)C2CCCO2)CC1 (configuration not stated)	i	-4%	-29%	4	-3%	14%
Cc1nnc(-c2cc(-c3ccnn3C)ccn2)n1-c1ccccc1	i	u	-26%[172 µM]	-7	-1%[87.6 µM]	-27%[87.6 µM]
CNC(=O)c1cc(-c2ccccc2F)cc2c1OCCN2Cc1cccnc1	i	u	89µM*	-6	u	-6%[87.6 µM]
COc1ccc(-c2cnc3[nH]cc(CC(=O)Nc4ccc(OC)nc4)c3c2)cc1	i	u	u	3	-18%[87.6 µM]	1%[87.6 µM]
Cn1ccnc1CN1C(=O)CO[C@H](c2ccc(NC(=O)c3ccc(C(F)(F)F)cc3)cc2)[C@H]1CO	35µM*	-25%	-26%	-1	4%	u
O=C(NCCn1cccc1-c1nc(-c2ccc3c(c2)OCO3)no1)c1ccccc1F	u	-15%	-16%	24	-5%	138%
